# Bioassay records (PubChem BioAssay)
# TRPV1 PAM – HTS Assay for Compounds that Act as Potentiators of the Vanilloid Receptor 1 | Transient receptor potential cation channel subfamily V member 1 (Homo sapiens), Q8NER1 | TRPV1-expressing cells, Fluo-8 calcium influx, capsaicin EC20 potentiation | potentiation, % at 8.33 µM | 0.02% of 320,000 active | AID 540277, 2011; in the data active = potentiation above about 80%; inconclusive = between about 30% and that limit; also: 0% is about no effect
# Target sequence (Q8NER1 whole entry, looked up): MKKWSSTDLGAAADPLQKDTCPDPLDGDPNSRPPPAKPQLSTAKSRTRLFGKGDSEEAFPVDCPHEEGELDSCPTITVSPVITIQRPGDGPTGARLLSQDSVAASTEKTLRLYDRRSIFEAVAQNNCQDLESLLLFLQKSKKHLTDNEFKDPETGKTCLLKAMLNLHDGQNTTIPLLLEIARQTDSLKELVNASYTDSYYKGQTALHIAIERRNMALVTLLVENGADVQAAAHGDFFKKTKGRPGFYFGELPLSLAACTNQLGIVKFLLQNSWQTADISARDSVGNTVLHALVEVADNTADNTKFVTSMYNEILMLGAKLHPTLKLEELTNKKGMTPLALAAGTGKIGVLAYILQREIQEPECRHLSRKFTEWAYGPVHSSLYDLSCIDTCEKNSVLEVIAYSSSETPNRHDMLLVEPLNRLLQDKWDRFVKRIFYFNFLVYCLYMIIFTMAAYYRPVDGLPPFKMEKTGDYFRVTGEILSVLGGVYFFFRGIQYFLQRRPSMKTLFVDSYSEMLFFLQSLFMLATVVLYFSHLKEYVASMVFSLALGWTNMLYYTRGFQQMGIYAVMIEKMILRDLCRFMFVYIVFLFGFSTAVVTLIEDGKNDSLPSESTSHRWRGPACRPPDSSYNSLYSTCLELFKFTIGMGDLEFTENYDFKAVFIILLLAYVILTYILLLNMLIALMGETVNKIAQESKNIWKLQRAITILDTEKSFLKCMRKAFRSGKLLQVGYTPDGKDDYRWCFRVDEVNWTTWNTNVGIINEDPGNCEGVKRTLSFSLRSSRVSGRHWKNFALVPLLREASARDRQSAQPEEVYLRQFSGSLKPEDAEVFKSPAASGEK
#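 Cells expressing TRPV1 were dye-loaded with Fluo-8 and read kinetically: 10 s baseline, 3 min after compound (agonist portion), then 2 min after EC20 capsaicin (allosteric enhancer portion). Calcium-bound dye fluorescence at 480/520 nm.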
# KCNH2 3.1 block – qHTS for Inhibitors of KCHN2 3.1: Mutant qHTS | U2OS KCNH2 3.1, thallium flux FluxOr; active compounds read low | activity change, % (tested at about 1.8 µM) | AID 720553, 2013 | 0.95% of 340,000 active | Potassium voltage-gated channel subfamily H member 2, brain isoform KCNH2 3.1 (human);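 active = maximum activity change below -70%; inconclusive = maximum activity change from -70% to -50%; inactive = maximum activity change above -50%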;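 also: thallium influx rate constant from kinetic fluorescence after stimulation buffer; % is scaled to controls: 0 for no effect and ±100 for the full control effect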
#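 FluxOr-based Tl+ influx in U2OS cells transduced with KCNH2 3.1 virus; rate constants normalized to DMSO controls.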
# p53 reactivator – qHTS assay for re-activators of p53 using a Luc reporter | 0.063% of 320,000 active | H1299 p53-A138V BP100-luciferase reporter, luminescence, 24 h | Potency, µM (top dose mostly 92.2 µM), for the others: at the top dose activity change, positive = activation, most hits filed as activators; active = well fitted activation curve with a large enough effect; inconclusive = small, poorly fitted or top-dose-only effect; inactive = no such curve, though single readings can be large or run the other way; also: potency is read from the fitted curve at half-maximal effect; % of control where 0% means no effect; nearly all actives have a fitted effect of over 45% in size
#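 p53-null H1299 cells stably carrying temperature-sensitive p53-A138V and a BP100-luciferase reporter were pinned with compounds (4-point, 1:5 series) and held 24 hrs at 37 deg C. Luminescence was read 10 min after detection reagent.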
# TRPV1 ag – HTS Assay for Compounds that Act as Agonists of the Vanilloid Receptor 1 | AID 540275, 2011 | 0.19% of 320,000 active | Transient receptor potential cation channel subfamily V member 1 (Homo sapiens), Q8NER1 | TRPV1-expressing cells, Fluo-8 calcium influx, agonist mode | activation, % at 8.33 µM; in the data active = activation above about 80%; inconclusive = between about 30% and that limit; also: 0% is about no effect
#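 TRPV1-expressing cells were cultured overnight at 35.5C and loaded with Fluo-8 calcium dye for 40 to 90 min at room temperature. After a 10 s baseline, compound was added and calcium influx was read kinetically for 3 min (ex 480/em 520 nm).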
# ClpP mod – qHTS Assay for Activators of ClpP | ATP-dependent Clp protease proteolytic subunit (Bacillus subtilis (strain 168)), P80244 | Potency, µM (top dose mostly 57.5 µM), for the others: at the highest dose activity change, negative = active | 1.9% of 340,000 active | purified B. subtilis ClpP, FRET peptide cleavage, 20 min | AID 651965, 2013; active = well fitted falling curve with a large enough effect; inconclusive = small, poorly fitted or top-dose-only effect; inactive = no such curve, though single readings can be large or run the other way; also: potency is read from the fitted curve at half-maximal effect; the source files actives as falling curves though it sought activators and does not explain the sign; nearly all actives have a fitted effect of over 65% in size
#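 FRET quenching reversal measured ClpP activation: 10 microg/mL B. subtilis ClpP at pH 8 with the FRET-FV decapeptide, read at 430 nm after 320 nm excitation. The 20-min minus 0-min signal was scaled between DMSO/no-enzyme wells and ADEP (5.8 microM final).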
# KCNH2 WT inh – qHTS for Inhibitors of KCHN2 3.1: Wildtype qHTS; activity change, % at 1.84 µM; 0.37% of 340,000 active; U2OS, BacMam KCNH2, thallium flux FluxOr; active compounds read low; AID 720551, 2013;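 active = maximum activity change below -70%; inconclusive = maximum activity change between -70% and -50%; inactive = maximum activity change above -50%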; also: % is scaled to controls: 0 for no effect and ±100 for the full control effect
#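 U2OS cells were transduced with wild-type KCNH2 virus (2.03 x 10^8 / mL) for 4 h at room temperature, then cultured overnight at 37 C. Thallium flux was read with FluxOr dye. Rate constants were normalized to DMSO controls.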
# An asterisk follows results filed as active; ? = inconclusive; nt = no result shown. Hits are enriched below; roughly 2.6% of the tested compounds scored in any of these assays.
SMILES,TRPV1 PAM,KCNH2 3.1 block,p53 reactivator,TRPV1 ag,ClpP mod,KCNH2 WT inh
COc1ccccc1N1CCN(Cc2cc(=O)oc3cc(C)ccc23)CC1,nt,nt,nt,nt,-4.2%,nt
O=C(/C=C/c1ccccc1O)c1ccco1,?,14.5,nt,-2.0,1.58µM*,1.0
COc1ccc(C(=O)Nc2ccc(C(=O)O)cc2NC(=O)c2ccc(OC)cc2)cc1,7.0,-9.1,-1.1%,-1.8,-1.8%,-12.3
Cn1cc(CN2CCCC(C(=O)Nc3cccc(-c4cc5ccccc5[nH]4)c3)C2)cn1 (stereo not drawn),-0.4,-38.7,-8.7%,1.4,-1.5%,0.4
O=C1CC(c2ccccc2)=C(c2ccccc2)C1c1ccccc1 (stereo not drawn),nt,nt,nt,nt,-5.4%,10.5
Cc1cc(C)cc(NC(=O)COCc2cc(-c3ccc4c(c3)OCO4)on2)c1,nt,nt,nt,nt,-10.4%,nt
CCOC(=O)CSc1nnc(-c2ccccc2NC(=O)c2ccccc2)o1,-15.7,-4.9,-11.2%,18.3,-25.2%,-4.5
O=C(C1CCCCC1)N1CCC(c2nc3ccccc3[nH]2)CC1,-12.7,-89.6*,-3.3%,0.3,-2.4%,1.0
N#CC1=C(N)NC(SCC(=O)Nc2ccc(Br)cc2)=C(C#N)C12CCCCC2,6.2,-32.7,0.8%,6.2,0.9%,-145.8*
Cc1nc2nc(COc3ccccc3)nn2c(C)c1Cl,0.6,1.9,4.4%,0.0,14.1µM*,4.2
COc1ccc(C(=O)Nc2ccccc2C(=O)N/N=C/c2ccco2)cc1,-4.2,10.7,?,29.2,-2.3%,2.6
COc1cccc(CNc2nc3nc(C)c(Cl)c(C)n3n2)c1,6.3,0.4,?,-1.1,31.6µM*,-9.4
Cc1ccc(OCc2nc3ccccc3n2C(C(=O)NC(C)(C)C)c2ccncc2)cc1 (stereo not drawn),nt,nt,nt,nt,0.0%,nt
COC(=O)[C@@H]1[C@H]2SC(C)(C)[C@H](C(=O)OC)N2C(=O)N1Cc1cc2ccccc2n1S(=O)(=O)c1ccccc1,nt,nt,nt,nt,-0.5%,nt
O=S1(=O)CCN2C=C(Br)C=C(Br)C2=N1,3.1,6.7,-0.3%,0.3,25.1µM*,nt
Cc1ccc(Nc2nc(C)nc3c2oc2ccccc23)cc1,-11.3,-4.7,-2.6%,88.2*,nt,13.0
O=C(C[n+]1cccc2cc(Cl)ccc21)c1ccc(I)cc1,nt,nt,nt,nt,-15.1%,nt
O=C(NNC(=O)c1ccccc1O)c1cccc(Br)c1,7.0,-80.7*,16.1%,1.3,-0.9%,3.3
COc1ccc(Cl)cc1C(=O)Nc1ccc2nc(Nc3cccc(Cl)c3)cc(C)c2c1,nt,nt,nt,nt,3.7%,nt
COC(=O)[C@H](CC(C)C)NS(=O)(=O)NC(=O)OC(C)(C)C,nt,nt,nt,nt,-2.0%,nt
CCCC[n+]1c(/C=C/c2c(OC)cc(OC)cc2OC)ccc2ccccc21,nt,nt,nt,nt,-2.6%,nt
COc1cccc(-c2nnc(Nc3nc4c(F)cccc4s3)o2)c1,-2.2,-1.9,?,2.0,28.2µM*,-12.6
COc1ccc(/C=N/NC(=O)c2cccnc2)cc1CN1CCN(c2ccc(F)cc2)CC1,0.2,-79.6*,-2.0%,2.0,-5.7%,-17.8
N#Cc1nc(-c2cccs2)oc1N1CCN(Cc2ccccc2)CC1,-12.2,5.5,?,?,25.1µM*,3.5
COc1ccccc1NC(=O)c1ccc2c(c1)C(=O)N(Cc1ccco1)C2=O,?,20.3,-1.5%,-1.7,1.2%,4.0
Cc1cc(C)c2cc(CN(CCO)Cc3nnnn3Cc3ccc(F)cc3)c(=O)[nH]c2c1,-2.4,6.5,-15.3%,2.7,20µM*,4.7
CC1CCN(C(=O)C2COc3ccccc3C2)CC1 (stereo not drawn),nt,nt,nt,nt,-2.0%,nt
O=C(Nc1ccccc1)N(Cc1ccccc1)CC(O)C(F)(F)F (stereo not drawn),6.8,4.6,-5.3%,-4.4,28.2µM*,3.8
COc1cc(OC)cc(-c2cc3ccccc3c(=O)o2)c1,nt,-11.8,11.5%,nt,28.2µM*,1.2
